# Sfp inh: inhibitors of Bacillus subtilis Sfp phosphopantetheinyl transferase | Q9F4F7 | Biochemical Sfp PPTase activity, qHTS | Potency, µM, inactives show largest response in the series, negative = inhibition, usual class: inhibitors | 310,000 tested, 3.5% active | AID 1490;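 further: the enzyme is Sfp with the accession as filed and its product quenches rhodamine fluorescence; 0% = enzyme reaction without inhibitor and -100% = no enzyme wells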
#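 Reaction rates are the 30-min fluorescence difference (ex 525, em 598 nm) in wells containing 15 nM Sfp, 5 uM rhodamine-CoA and 12.5 uM BHQ-2-YbbR at pH 7.6 with 10 mM MgCl2.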
# JMJD2A Tudor: inhibitors of human JMJD2A Tudor domain; O75164; AID 504339; 390,000 tested, 4.4% active; Potency, µM (series often up to 114 µM), for inactives: at the top dose activity change, negative = inhibition, actives largely listed as inhibitors; AlphaScreen JMJD2A-Tudor / H3K4me3 peptide binding; further: on the % scale 0 is the no-effect control and ±100 the full control effect; nearly all actives have a fitted effect of over 50% in size
# HP1b binding inh: inhibitors of HP1-beta chromodomain binding to methylated histone tails. AID 540317. AlphaScreen HP1-beta / biotin-H3K9me3 peptide binding. Potency, µM (highest dose often 114 µM), without a hit: at the top dose activity change, negative = inhibition, actives largely listed as inhibitors. 390,000 tested, 0.56% active; further: nearly all actives have a fitted effect of over 70% in size
# Target sequence (P83916 whole entry, looked up): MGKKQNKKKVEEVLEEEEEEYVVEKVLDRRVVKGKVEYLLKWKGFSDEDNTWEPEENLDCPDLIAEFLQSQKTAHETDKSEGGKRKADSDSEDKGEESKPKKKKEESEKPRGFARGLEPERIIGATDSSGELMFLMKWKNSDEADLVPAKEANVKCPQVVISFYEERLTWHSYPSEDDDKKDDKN
#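 Compound inhibition of the preformed complex between 50 nM HP1-beta and 50 nM biotinylated H3K9me3 peptide was read by AlphaScreen. Buffer was PBS pH 7.4 with 0.01% Tween-20. Incubations ran 30 min at room temperature, with 10 ug/mL donor/acceptor beads.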
# PLK1 PBD inh: inhibitors of human PLK1 polo-box domain binding; P53350; AID 720504; Plk1 PBD binding of FITC phosphopeptide, fluorescence polarization; Potency, µM, for inactives: max response, negative = inhibition, usual class: inhibitors; 360,000 tested, 2.8% active; further: series mostly up to about 57 µM; on the % scale 0 is the no-effect control and ±100 the full control effect; nearly all actives have a fitted effect of over 65% in size
# G9a block: blocks human histone lysine methyltransferase G9a; Q96KQ7; G9a H3K9 monomethylation, AlphaScreen, 2 h; Potency, µM (top dose mostly 102 µM), for the others: top-dose activity, negative = inhibition, actives largely listed as inhibitors; 350,000 tested, 8.8% active; AID 504332; further: on the % scale 0 is the no-effect control and ±100 the full control effect; nearly all actives have a fitted effect of over 75% in size
# Target sequence (Q96KQ7 913-1193 limits assumed): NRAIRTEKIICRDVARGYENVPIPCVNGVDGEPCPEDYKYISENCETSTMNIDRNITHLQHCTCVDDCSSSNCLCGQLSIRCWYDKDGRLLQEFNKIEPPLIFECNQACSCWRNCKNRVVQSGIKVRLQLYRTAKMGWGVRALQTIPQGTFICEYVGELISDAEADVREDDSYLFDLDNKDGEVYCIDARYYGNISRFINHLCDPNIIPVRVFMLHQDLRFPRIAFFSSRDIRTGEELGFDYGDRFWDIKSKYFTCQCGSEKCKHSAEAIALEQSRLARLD
#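 AlphaScreen read-out: biotin-H3K9 peptide (500 nM) methylation by 20 nM enzyme with 20 uM SAM, 2 h at room temperature after 15 min compound preincubation; anti-monomethyl H3K9 antibody plus donor/acceptor beads, 10 min dark.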
# BAZ2B block: blocks human BAZ2B; Potency, µM (titrated, usually from 114 µM), without a hit: at the highest dose activity change, negative = inhibition, usual class: inhibitors; 360,000 tested, 4.4% active; AlphaScreen BAZ2B-H3K14Ac peptide displacement; AID 504333; further: on the % scale 0 is the no-effect control and ±100 the full control effect; nearly all actives have a fitted effect of over 60% in size
#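 Compounds, titrated to a top concentration of 110 uM, were incubated 30 min at room temperature with preformed BAZ2B/acetyl-K14 H3 peptide complex (50 nM each). Proximity signal was measured by AlphaScreen after 20 min with beads.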
# Starred values were filed as active, the others as inactive; ? = inconclusive; . = not tested or not shown; ! = not active in a repeat; [ ] = another dose, or the depositor's remark. This is a sample that favours compounds with a hit; in the whole collection about 12% have one here. The call rests on the fitted dose curve; in most records, active means well fitted curve in the direction sought with a large enough effect; inconclusive means small, poorly fitted or top-dose-only effect, or another doubt; inactive means no such curve, though single readings can be large; an effect the other way counts as inactive or inconclusive. Potency means the concentration at half of the fitted maximal effect.
SMILES,Sfp inh,JMJD2A Tudor,HP1b binding inh,PLK1 PBD inh,G9a block,BAZ2B block
OCCNCCCCOc1ccc(OCc2ccccc2)cc1,7%,-34%,-1%,7%,18%[59 µM],-9%
O=C(Nc1cc(Cl)ccc1Cl)c1cc(S(=O)(=O)NCCc2ccccc2)ccc1F,.,-9%,41%,.,4%[59 µM],5%
CC12CCC(=O)N1C(C(=O)Nc1nc(-c3ccccc3Cl)cs1)CS2 (centres undefined),.,-35%,-3%,-10%,50µM*,-9%
CCn1cnc2cc(NCc3nc4ccccc4n3Cc3ccccc3)ccc21,14%,45µM*,-6%,-1%,?,40µM*
CCOc1cc(-c2cc(-c3ccc(C)o3)nc(N)c2C#N)ccc1O,-7%,-12%,23%,-4%,40µM*,4%
COc1ccc(N2CCN(C(=O)c3[nH]c4ccc(OC)cc4c3C)CC2)cc1,-6%,28µM*,?,27µM*,40µM*,?
O=C(O)c1cc(-c2ccc(/C=c3\sc4nc5ccc(Br)cc5n4c3=O)o2)ccc1Cl,56µM*,.,.,.,0.79µM*,18µM*
Cc1ccc(NC(=S)N/N=C/c2ccc([N+](=O)[O-])s2)cc1,-22%,40µM*,?,-4%,40µM*,14µM*
COCCNCc1ccccc1,13%,?,-9%,30µM*,20%[59 µM],-2%
COC(=O)CCC(=O)OC1(C)C(=O)C2=CN(CC(C)C)C(c3ccc(OC)cc3)=CC2=C(Br)C1=O (centres undefined),?,.,.,.,0%[12.7 µM],40µM*
CCOC(=O)COc1c(-c2ccc(OC)cc2)oc2ccccc2c1=O,?,29%,125%,-1%,5%[59 µM],42%
O=C(Nc1ccc(S(=O)(=O)NC2=NCCCCC2)cc1)c1ccc(Cl)cc1Cl,.,-6%,12%,-3%,?,-7%
CCOc1cc(NC(C)=O)ccc1C(=O)OC,-1%,.,.,.,22%[59 µM],.
COc1cccc(C2/C(=C(/O)c3ccc(C)cc3)C(=O)C(=O)N2Cc2ccco2)c1 (centres undefined),14%,-6%,27%,-2%,-12%[59 µM],-37%
O=C1NC(=S)S/C1=C\c1coc2ccc(O)cc2c1=O,2%,-1%[11.4 µM],12%,?,45µM*,?
CC(=O)Nc1nc(-c2cccc3ccccc23)cs1,9%,?,4%,3.8µM*,11%[59 µM],-34%
COc1ccccc1-c1cc(C(=O)NCCc2ccccc2)no1,?,?,31%,27µM*,9%[59 µM],3%
CCn1c(=O)cc(OCC(=O)N(C)c2ccc(OC)cc2)c2ccccc21,.,-10%,16%,.,-13%[59 µM],89µM*
Cc1cc2cc3c(cc2nc1SCC(=O)N1CCN(C(=O)c2ccco2)CC1)OCO3,-15%,-35%,-13%,-16%,50µM*,-34%
C=CCN=c1scc(-c2ccc3c(c2)NC(=O)CO3)n1/N=C(\C)c1ccccn1,4%,-28%,6%,?,?,?
CCNC(=S)NNC(=O)Nc1ccccc1,-25%,32µM*,?,-6%,3.2µM*,6%
Nc1nc(N)nc(-c2ccc(Oc3ccccc3)cc2)n1,15%,-17%,4%,-3%,0%[12.7 µM],-5%
O=S(=O)(Nc1cccc(-c2ccc(N3CCCCC3)nn2)c1)c1ccc(F)cc1F,.,-24%,0%,.,?,-35%
CNC(=O)c1[nH]cnc1C(=O)Nc1ccc(OC)cc1,-9%,-17%,17%,2%,.,79µM*
Cn1nnnc1SCC(=O)c1ccco1,?,-7%,45%,-20%,?,-24%
SMILES,Sfp inh,JMJD2A Tudor,HP1b binding inh,PLK1 PBD inh,G9a block,BAZ2B block
CCOC(=O)c1c(CSC(=N)N)n(-c2ccccc2)c2cc(Br)c(OC(C)=O)cc12,?,?,-15%,-10%,50µM*,?
CCc1cc2c(NCc3ccco3)ncnc2s1,12%,?,5%,?,45µM*,56µM*
CCCCCCCCCCCCCCCCOCC(COP(=O)([O-])OCC[N+](C)(C)C)OC (centres undefined),5%,.,.,.,26%[59 µM],.
O=Cc1ccc2cccnc2n1,16µM*,?,44%,-13%,40µM*,-8%
CCCc1nc(N)sc1C(=O)OCC,-18%,-5%,14%,?,?,1%
CC(=O)C1=C(O)C(=O)N(CCC(=O)O)C1c1ccccc1Cl (centres undefined),15%,22µM*,-2%,-6%,24%[12.7 µM],?
Cc1c(NC(=O)COC(=O)CCC(=O)c2ccc(Cl)cc2)c(=O)n(-c2ccccc2)n1C,5%,-25%[11.4 µM],-16%,17µM*,2%,-8%
CCOC(=O)c1cc2c(ccn2C)n1Cc1ccc(Cl)cc1,-12%,56µM*,-22%,-9%,50µM*,50µM*
CCc1ccc(NC(=O)CSc2nnnn2-c2cccnc2)cc1,-3%,-2%,18%,-6%,.,-38%
COC(=O)[C@@]1(Cc2ccc(OC)cc2)[C@@H]2[C@@H](CC(=O)[C@H]2CC(=O)C(=O)N2CCCC2)CN1C(=O)c1ccccc1,12%,.,.,.,.,.
Cc1c(-c2cc(C(=O)O)c3ccccc3n2)cnn1C,13%,-12%,32%,-4%,45µM*,-39%
Cc1cccc(C)c1OCc1cc(=O)n2c3c(sc2n1)CCCC3,.,38%,83%,.,21%[59 µM],22%
O=C(O)COc1ccc(/C=C/C(=O)c2ccc3ccccc3c2)cc1,-5%,-29%,-6%,-29%,-7%,-10%
O=C(NC(=S)Nc1ccc(N2CCCC2)cc1)c1ccc(F)cc1,-6%,?,-15%,6%,?,11µM*
COc1ccc(N2CCN(C(c3ccccc3)c3nnnn3Cc3ccc(F)cc3)CC2)cc1 (centres undefined),13%,?,-22%,-7%,22µM*,-50%
CC(=O)Nc1ccc(N2C(=O)CC(Sc3nc4ccccc4s3)C2=O)cc1 (centres undefined),-8%,-17%,35%,-9%,28µM*,-32%
COc1cc(C(=S)N2CCOCC2)cc(OC)c1OC,50µM*!,1%,-31%,27µM*,40µM*,-1%
Cc1cc(C)cc(N=Cc2ccc([N+](=O)[O-])s2)c1,12%,20µM*,45µM*,-5%,40µM*,25µM*
Cc1ccc(-c2nc3ccccc3[nH]2)cc1NC(=O)/C=C/c1ccco1,50µM*,?,-21%,-7%,-6%[2.33 µM],50µM*

# High-throughput results deposited in PubChem by National Center for Advancing Translational Sciences (NCATS).
